Reference: PubChem BioAssay AID1508600 (Functional Genomics Laboratory (NCATS/FGL), 2020)
Out of some 53,000 sequences screened, about 3,700 (7%) were called active.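 Rule for the calls: active = gene knockdowns whose robust z-score for IL-1 alpha signal is at least 2 or at most -2, so actives lie on both sides; inactive = the rest.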 The entries come from a sample that favours actives as a whole.

Assay: Components of the Cytosolic LPS Sensing Pathway: Gene Identification via Genome-wide siRNA Screen;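 note: robust z of the log signal after scaling to non-targeting control siRNA wells of the plate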
Settings: RAW264.7 macrophages, IL-1a HTRF, actives lie on both sides, screened at 100 nM (by protocol), cells primed 5 h with Pam3CSK4 first
In short: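 Cells (RAW264.7, 1×10^4 per well) were transfected with siRNA at 100 nM and cultured 48h at 37 degrees C. Pam3CSK4 was added for 5 hours; LipidA transfection followed for 24 hour. IL-1a was then measured by HTRF.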

Sequence | z-score
GGAAGGCAUUGAAGCUGAATT against Armt1 | 0.447 (inactive)
GGAUGCACUCAAGAAUUACTT against Ccdc65 | 2.11 (active)
CCAUUGAUAUUAAAUCGCUTT against Pik3cg | -0.244 (inactive)
GGGAUUUAAAGCCAACUUGTT against Sfpq | 0.62 (inactive)
CGGCAUCCAGUCUCAGAUGTT against Coch | 1.88 (inactive)
GGUAAUUCAGUCUUAUACATT against Pcdhb21 | 3.2 (active)
GGUUGUUGGAAAAGAUGAATT against Ids | -1.55 (inactive)
GCUGUGAUCAGGACGAGAATT against Stx2 | 0.187 (inactive)
GACUAACCAGAUGAAAGUCTT against Vmn1r11 | -0.66 (inactive)
GGAAACCUUUUACCUUUAATT against Padi1 | -0.874 (inactive)
GGAGAUGCGAGUACAACUGTT against Ermn | 0.479 (inactive)
CGGGUGCUAAAAUGUCUAUTT against Khdrbs2 | 2.81 (active)
GCUGCUAAUAUCAAUAACGTT against Prf1 | -0.809 (inactive)
GCCUCAUUAUAAAUCACACTT against Bclaf3 | 0.752 (inactive)
GACUAAACAGAUCUUCUCUTT against Klra15 | -0.651 (inactive)
CCUAAGGUACCAUUUUAAATT against Clp1 | 0.225 (inactive)
GCGGGACUGACCUCUUAAUTT against Guk1 | -0.244 (inactive)
GCAGGAUUUUCACCAACAGTT against Gh | -0.215 (inactive)
GGACUAUCCAGGAAUCGUGTT against Ergic3 | 0.713 (inactive)
GCUUGGAAGGGACUUCAAUTT against Trp73 | 2.97 (active)
GGAGAAUCUGGUCUGGGUATT against Septin4 | 1.04 (inactive)
GGCAAAUUCUGGAUCUGCUTT against Marf1 | -0.267 (inactive)
GGAAAGCAGACAUCGACCUTT against Rps18 | -0.848 (inactive)

Sequence | z-score
CCCUGAAUAAGGCUGAUCUTT against Krt32 | -0.801 (inactive)
GCCACGAAGGUACUAUGUATT against Tbce | 0.176 (inactive)
GCAUACGAUAUCACCAUAUTT against Dsg1a | 0.173 (inactive)
GGAGUGCAGUCACUAUUUGTT against Il2rg | -0.0154 (inactive)
CGAGCUUAUGCUGAAACCATT against 3830417A13Rik | -2.45 (active)
GGUCAUGCAAGACAAGAUCTT against Lrrc8c | 0.487 (inactive)
CGAUAUCUUACUUCUUUUGTT against E030011O05Rik | 0.952 (inactive)
CCACUAUUAAACUUCUCAATT against Pex3 | 0.32 (inactive)
CGUUAACUCUCGGACGAUCTT against Fitm1 | 0.576 (inactive)
GGAGAGAGGACAACUUCUCTT against Mrm1 | 1.3 (inactive)
CCGAGAACCUUAAACUCCCTT against Sowahc | 0.161 (inactive)
GGGAGUAUUACCUCCUUCATT against Igbp1b | 0.00303 (inactive)
GGCGUAACCUAACAUGGGATT against Clec1b | -1.35 (inactive)
GGAGAGAGAUGAAAUUUGATT against Kif26b | 1.79 (inactive)
GGAUCAAAUCAAGAAGAUGTT against Chmp5 | 0.627 (inactive)
GGCAAAGAAUUCAAUCGGATT against Atp2b2 | -0.235 (inactive)
GGAUGGACUAAAUGAUGAUTT against Ythdf2 | -0.00923 (inactive)
GGAUCUUCUUCUAUCAGUCTT against Ncf4 | 0.487 (inactive)
GGAUCAUCACUACUACAAUTT against 4932415M13Rik | 2.37 (active)
GGAAAAAUCAGUUUCGUCUTT against Dgkq | 0.305 (inactive)
GGUUCUUCCCACAGAAGACTT against Pggt1b | 0.176 (inactive)
GGAAGAUCCAUUUAAUGUATT against Eps15 | 1.14 (inactive)
GGGCAGAGUGAUGUUGUCATT against Gsdmd | -3.34 (active)

Sequence | z-score
GGCUUUGGCAUGAUUGGCCTT against Tmem214 | -2.72 (active)
GGAAGAUGCACAUCUGGACTT against Enoph1 | -0.55 (inactive)
GGGCCAUACCAUUUGGGUGTT against Wdr38 | 0.142 (inactive)
GGAAAUCAUCUUUUCAGAUTT against Slc7a12 | -0.443 (inactive)
CGCAGCGACCAGCUUUCAATT against Srebf2 | 0.789 (inactive)
GGUGGACGUACUUUUUAACTT against Gata3 | 2.59 (active)
GCUGCAUAGAAUGACACGATT against Pip5kl1 | 0.851 (inactive)
CCAAACUUUUGUGGAACAGTT against Galnt9 | 0.0294 (inactive)
GGGUGAGUGUCGGAACUUUTT against Sema6b | -0.157 (inactive)
GGUCAUUAUUGUCAUCUACTT against Tmem9 | -0.323 (inactive)
GGAAAAAAGCCUCAUCGGATT against Wdr63 | 0.676 (inactive)
GGCCUUCAAAUCAUACGCUTT against Ms4a19 | 0.283 (inactive)
GGCCAUGGAAAAAUCUCAGTT against Dtna | 0.557 (inactive)
GCCAAACACUCGACUCUAATT against Gm11733 | -0.823 (inactive)
GCUCAUUGCACUAAAAGACTT against Tnnt1 | -1.92 (inactive)
GGUAAUUUGUAAGGAACCCTT against Rpusd2 | -0.881 (inactive)
GCAUAACUCCCAUCCAUAGTT against Glra2 | -0.622 (inactive)
GGUCAUGGAUGUGCACGAUTT against Krt14 | -2.21 (active)
GGACAUUUAUCCCAUGACATT against Coro2b | 0.814 (inactive)
GGAAACCUACCAAGAAACGTT against Fam234a | -0.293 (inactive)
CGAGAUUAUCAGUCAAUUGTT against Tex24 | 2.02 (active)
GCUGCUAGCAAAAAGAACUTT against Yaf2 | 2.24 (active)
GGCUCUAAUGUAAUGAAUCTT against Fgf10 | 0.259 (inactive)
